# Test results reported in article PMC11006913.
# Where a chain is given by its changes, count along the chain named.
# What was measured:
# Assay in all cases: PBM; 200 nM protein, PBS
# Conditions in all cases: dsDNA, one strand shown
# [1] = target: SHOX (Homo sapiens, UniProt O15266 103-189)
# [2] = target: CRX (Homo sapiens, UniProt O43186 26-111)
# [3] = target: HOXA7 (Homo sapiens, UniProt P31268 116-202)
# [4] = target: CRX (Homo sapiens, UniProt O43186 26-111, E42D)
# [5] = target: MSX2 (Homo sapiens, UniProt P35548 130-214, R199I)
# [6] = target: SHOX (Homo sapiens, UniProt O15266 103-189, R173C)
# [7] = target: MSX2 (Homo sapiens, UniProt P35548 130-214)
# [8] = target: MSX2 (Homo sapiens, UniProt P35548 130-214, F161Y)
# [9] = target: HOXA7 (Homo sapiens, UniProt P31268 116-202, W177C)
# [10] = target: NKX3-2 (Homo sapiens, UniProt P78367 192-278, P234S)
# [11] = target: CRX (Homo sapiens, UniProt O43186 26-111, R41L)
# [12] = target: NKX3-2 (Homo sapiens, UniProt P78367 192-278)
# [13] = target: T1, VENTX (Homo sapiens, UniProt O95231 78-163, R121Q)
# T1 sequence: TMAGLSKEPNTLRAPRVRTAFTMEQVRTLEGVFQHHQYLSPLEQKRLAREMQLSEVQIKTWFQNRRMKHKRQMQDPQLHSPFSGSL
# [14] = target: HOXC9 (Homo sapiens, UniProt P31274 178-260, K195R)
# [15] = target: T2, VENTX (Homo sapiens, UniProt O95231 78-163)
# T2 sequence: T1 sequence with Q44R
# [16] = target: T3, VENTX (Homo sapiens, UniProt O95231 78-163, Y115F)
# T3 sequence: T1 sequence with Y38F, Q44R
# [17] = target: HOXC9 (Homo sapiens, UniProt P31274 178-260)
# [18] = target: HOXC9 (Homo sapiens, UniProt P31274 178-260, R193K)
# [19] = target: HOXC9 (Homo sapiens, UniProt P31274 178-260, R222W)
# [20] = target: HOXA4 (Homo sapiens, UniProt Q00056 201-287, W262R)
# [21] = target: HOXB6 (Homo sapiens, UniProt P17509 132-218, K202E)
# [22] = target: HOXA4 (Homo sapiens, UniProt Q00056 201-287, R217L)
# [23] = target: HOXA4 (Homo sapiens, UniProt Q00056 201-287)
# [24] = target: HOXA4 (Homo sapiens, UniProt Q00056 201-287, W262F)
# [25] = target: HOXB6 (Homo sapiens, UniProt P17509 132-218)
# [26] = target: T4, SIX6 (Homo sapiens, UniProt O95475 114-200, L167I)
# T4 sequence: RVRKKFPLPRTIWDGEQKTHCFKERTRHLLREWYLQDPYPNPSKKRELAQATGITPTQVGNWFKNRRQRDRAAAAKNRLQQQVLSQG
# [27] = target: T5, SIX6 (Homo sapiens, UniProt O95475 114-200, L143V)
# T5 sequence: T4 sequence with L30V, I54L
# [28] = target: T6, SIX6 (Homo sapiens, UniProt O95475 114-200, H141N)
# T6 sequence: T4 sequence with H28N, I54L
# [29] = target: T7, SIX6 (Homo sapiens, UniProt O95475 114-200, T165P)
# T7 sequence: T4 sequence with T52P, I54L
# [30] = target: T8, SIX6 (Homo sapiens, UniProt O95475 114-200, L167M)
# T8 sequence: T4 sequence with I54M
# [31] = target: T9, SIX6 (Homo sapiens, UniProt O95475 114-200, L143M)
# T9 sequence: T4 sequence with L30M, I54L
# [32] = target: T10, SIX6 (Homo sapiens, UniProt O95475 114-200, L143I)
# T10 sequence: T4 sequence with L30I, I54L
# [33] = target: T11, SIX6 (Homo sapiens, UniProt O95475 114-200, T165G)
# T11 sequence: T4 sequence with T52G, I54L
# [34] = target: T12, SIX6 (Homo sapiens, UniProt O95475 114-200, T139Q)
# T12 sequence: T4 sequence with T26Q, I54L
# [35] = target: T13, SIX6 (Homo sapiens, UniProt O95475 114-200, T165A)
# T13 sequence: T4 sequence with T52A, I54L
# [36] = target: T14, SIX6 (Homo sapiens, UniProt O95475 114-200, L167V)
# T14 sequence: T4 sequence with I54V
# [37] = target: T15, SIX6 (Homo sapiens, UniProt O95475 114-200)
# T15 sequence: T4 sequence with I54L
# [38] = target: T16, SIX6 (Homo sapiens, UniProt O95475 114-200, T165I)
# T16 sequence: T4 sequence with T52I, I54L
# [39] = target: T17, PAX4 (Homo sapiens, UniProt O43316 9-242, R200K)
# T17 sequence: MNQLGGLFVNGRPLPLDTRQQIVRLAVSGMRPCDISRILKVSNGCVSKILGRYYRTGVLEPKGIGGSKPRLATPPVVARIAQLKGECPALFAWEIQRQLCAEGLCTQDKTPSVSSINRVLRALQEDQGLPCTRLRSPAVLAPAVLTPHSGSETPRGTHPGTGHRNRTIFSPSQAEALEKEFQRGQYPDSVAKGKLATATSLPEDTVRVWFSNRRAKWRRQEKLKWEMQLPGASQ
# [40] = target: T18, PAX4 (Homo sapiens, UniProt O43316 9-242)
# T18 sequence: T17 sequence with K192R
# [41] = target: T19, PAX4 (Homo sapiens, UniProt O43316 9-242, R200Q)
# T19 sequence: T17 sequence with K192Q
# [42] = target: T20, PAX4 (Homo sapiens, UniProt O43316 9-242, F177V)
# T20 sequence: T17 sequence with F169V, K192R
# [43] = target: T21, PAX4 (Homo sapiens, UniProt O43316 9-242, F177Y)
# T21 sequence: T17 sequence with F169Y, K192R
# [44] = target: T22, PAX4 (Homo sapiens, UniProt O43316 9-242, R227W)
# T22 sequence: T17 sequence with K192R, R219W
# Sequence of SHOX (Homo sapiens, UniProt O15266 103-189) (O15266 103-189): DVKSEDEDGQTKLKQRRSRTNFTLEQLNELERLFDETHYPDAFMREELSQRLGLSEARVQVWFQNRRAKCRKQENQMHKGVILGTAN
# Sequence of SHOX (Homo sapiens, UniProt O15266 103-189, R173C) (O15266 103-189 R173C): as the sequence (O15266 103-189) above, with R71C counted along it
# Sequence of MSX2 (Homo sapiens, UniProt P35548 130-214) (P35548 130-214): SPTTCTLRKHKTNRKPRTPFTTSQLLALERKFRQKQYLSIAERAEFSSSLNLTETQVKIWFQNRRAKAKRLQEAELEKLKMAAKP
# Sequence of MSX2 (Homo sapiens, UniProt P35548 130-214, R199I) (P35548 130-214 R199I): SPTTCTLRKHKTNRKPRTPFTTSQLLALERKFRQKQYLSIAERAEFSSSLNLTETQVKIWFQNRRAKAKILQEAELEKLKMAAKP
# Sequence of MSX2 (Homo sapiens, UniProt P35548 130-214, F161Y) (P35548 130-214 F161Y): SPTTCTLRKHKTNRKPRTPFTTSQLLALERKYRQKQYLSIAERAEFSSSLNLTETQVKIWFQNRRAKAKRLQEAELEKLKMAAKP
# Sequence of CRX (Homo sapiens, UniProt O43186 26-111) (O43186 26-111): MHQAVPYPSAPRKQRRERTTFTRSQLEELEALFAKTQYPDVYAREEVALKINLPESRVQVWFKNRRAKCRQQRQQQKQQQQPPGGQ
# Sequence of CRX (Homo sapiens, UniProt O43186 26-111, E42D) (O43186 26-111 E42D): as the sequence (O43186 26-111) above, with E17D counted along it
# Sequence of CRX (Homo sapiens, UniProt O43186 26-111, R41L) (O43186 26-111 R41L): as the sequence (O43186 26-111) above, with R16L counted along it
# Sequence of HOXC9 (Homo sapiens, UniProt P31274 178-260, R222W) (P31274 178-260 R222W): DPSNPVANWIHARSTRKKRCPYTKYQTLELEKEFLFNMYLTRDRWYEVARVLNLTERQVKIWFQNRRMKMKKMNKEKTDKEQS
# Sequence of HOXA4 (Homo sapiens, UniProt Q00056 201-287, W262R) (Q00056 201-287 W262R): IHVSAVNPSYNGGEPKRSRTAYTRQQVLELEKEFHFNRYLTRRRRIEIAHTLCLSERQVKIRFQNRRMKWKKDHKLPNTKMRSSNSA
# Sequence of NKX3-2 (Homo sapiens, UniProt P78367 192-278, P234S) (P78367 192-278 P234S): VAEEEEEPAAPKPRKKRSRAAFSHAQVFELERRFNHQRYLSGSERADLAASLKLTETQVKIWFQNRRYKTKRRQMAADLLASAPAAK
# Sequence of HOXB6 (Homo sapiens, UniProt P17509 132-218, K202E) (P17509 132-218 K202E): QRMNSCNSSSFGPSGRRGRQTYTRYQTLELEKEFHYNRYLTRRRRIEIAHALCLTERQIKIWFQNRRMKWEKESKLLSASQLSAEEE
# Sequence of HOXB6 (Homo sapiens, UniProt P17509 132-218) (P17509 132-218): as the sequence (P17509 132-218 K202E) above, with E71K counted along it
# Sequence of HOXA7 (Homo sapiens, UniProt P31268 116-202) (P31268 116-202): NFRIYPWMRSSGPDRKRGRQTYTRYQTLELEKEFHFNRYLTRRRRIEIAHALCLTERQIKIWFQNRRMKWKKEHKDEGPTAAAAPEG
# Sequence of HOXC9 (Homo sapiens, UniProt P31274 178-260) (P31274 178-260): as the sequence (P31274 178-260 R222W) above, with W45R counted along it
# Sequence of HOXC9 (Homo sapiens, UniProt P31274 178-260, R193K) (P31274 178-260 R193K): as the sequence (P31274 178-260 R222W) above, with R16K, W45R counted along it
# Sequence of HOXA4 (Homo sapiens, UniProt Q00056 201-287) (Q00056 201-287): as the sequence (Q00056 201-287 W262R) above, with R62W counted along it
# Sequence of NKX3-2 (Homo sapiens, UniProt P78367 192-278) (P78367 192-278): as the sequence (P78367 192-278 P234S) above, with S43P counted along it
# Sequence of HOXA4 (Homo sapiens, UniProt Q00056 201-287, W262F) (Q00056 201-287 W262F): as the sequence (Q00056 201-287 W262R) above, with R62F counted along it
# Sequence of HOXA4 (Homo sapiens, UniProt Q00056 201-287, R217L) (Q00056 201-287 R217L): as the sequence (Q00056 201-287 W262R) above, with R17L, R62W counted along it
# Sequence of HOXC9 (Homo sapiens, UniProt P31274 178-260, K195R) (P31274 178-260 K195R): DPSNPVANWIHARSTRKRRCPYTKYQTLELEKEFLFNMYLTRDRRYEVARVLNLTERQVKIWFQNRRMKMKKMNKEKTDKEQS
# Sequence of HOXA7 (Homo sapiens, UniProt P31268 116-202, W177C) (P31268 116-202 W177C): as the sequence (P31268 116-202) above, with W62C counted along it
sequence,measurement,setting,value
GCCTCGCC,binding signal,[1],"7.06 upbm affinity estimate (log intensity, higher = more binding, comparable within an allelic series)"
same,binding signal,[2],"8.26 upbm affinity estimate (log intensity, higher = more binding, comparable within an allelic series)"
same,binding signal,[3],"8.38 upbm affinity estimate (log intensity, higher = more binding, comparable within an allelic series)"
same,binding signal,[4],"8.29 upbm affinity estimate (log intensity, higher = more binding, comparable within an allelic series)"
same,binding signal,[5],"9.34 upbm affinity estimate (log intensity, higher = more binding, comparable within an allelic series)"
same,binding signal,[6],"7.02 upbm affinity estimate (log intensity, higher = more binding, comparable within an allelic series)"
same,binding signal,[7],"9.36 upbm affinity estimate (log intensity, higher = more binding, comparable within an allelic series)"
same,binding signal,[8],"9.46 upbm affinity estimate (log intensity, higher = more binding, comparable within an allelic series)"
same,binding signal,[9],"8.26 upbm affinity estimate (log intensity, higher = more binding, comparable within an allelic series)"
same,binding signal,[10],"10.6 upbm affinity estimate (log intensity, higher = more binding, comparable within an allelic series)"
same,binding signal,[11],"8.24 upbm affinity estimate (log intensity, higher = more binding, comparable within an allelic series)"
same,binding signal,[12],"10.4 upbm affinity estimate (log intensity, higher = more binding, comparable within an allelic series)"
CTATCATC,binding signal,[1],"8.16 upbm affinity estimate (log intensity, higher = more binding, comparable within an allelic series)"
CCTGCCTC,binding signal,[1],"7.13 upbm affinity estimate (log intensity, higher = more binding, comparable within an allelic series)"
same,binding signal,[2],"8.19 upbm affinity estimate (log intensity, higher = more binding, comparable within an allelic series)"
same,binding signal,[4],"8.2 upbm affinity estimate (log intensity, higher = more binding, comparable within an allelic series)"
same,binding signal,[5],"9.6 upbm affinity estimate (log intensity, higher = more binding, comparable within an allelic series)"
same,binding signal,[6],"7.13 upbm affinity estimate (log intensity, higher = more binding, comparable within an allelic series)"
same,binding signal,[7],"9.51 upbm affinity estimate (log intensity, higher = more binding, comparable within an allelic series)"
same,binding signal,[8],"9.51 upbm affinity estimate (log intensity, higher = more binding, comparable within an allelic series)"
same,binding signal,[11],"8.18 upbm affinity estimate (log intensity, higher = more binding, comparable within an allelic series)"
CGTGAGAG,binding signal,[1],"7.22 upbm affinity estimate (log intensity, higher = more binding, comparable within an allelic series)"
same,binding signal,[13],"8.23 upbm affinity estimate (log intensity, higher = more binding, comparable within an allelic series)"
same,binding signal,[14],"9.74 upbm affinity estimate (log intensity, higher = more binding, comparable within an allelic series)"
same,binding signal,[15],"8.19 upbm affinity estimate (log intensity, higher = more binding, comparable within an allelic series)"
same,binding signal,[16],"8.23 upbm affinity estimate (log intensity, higher = more binding, comparable within an allelic series)"
same,binding signal,[17],"9.82 upbm affinity estimate (log intensity, higher = more binding, comparable within an allelic series)"
same,binding signal,[6],"7.25 upbm affinity estimate (log intensity, higher = more binding, comparable within an allelic series)"
same,binding signal,[18],"9.77 upbm affinity estimate (log intensity, higher = more binding, comparable within an allelic series)"
same,binding signal,[19],"9.81 upbm affinity estimate (log intensity, higher = more binding, comparable within an allelic series)"
TAACGACA,binding signal,[1],"8.33 upbm affinity estimate (log intensity, higher = more binding, comparable within an allelic series)"
CAGGGAGG,binding signal,[1],"6.88 upbm affinity estimate (log intensity, higher = more binding, comparable within an allelic series)"
same,binding signal,[20],"9.65 upbm affinity estimate (log intensity, higher = more binding, comparable within an allelic series)"
same,binding signal,[21],"8.81 upbm affinity estimate (log intensity, higher = more binding, comparable within an allelic series)"
same,binding signal,[22],"9.79 upbm affinity estimate (log intensity, higher = more binding, comparable within an allelic series)"
same,binding signal,[6],"7 upbm affinity estimate (log intensity, higher = more binding, comparable within an allelic series)"
same,binding signal,[23],"9.91 upbm affinity estimate (log intensity, higher = more binding, comparable within an allelic series)"
same,binding signal,[24],"9.86 upbm affinity estimate (log intensity, higher = more binding, comparable within an allelic series)"
same,binding signal,[25],"8.85 upbm affinity estimate (log intensity, higher = more binding, comparable within an allelic series)"
CGACCGCC,binding signal,[1],"7.14 upbm affinity estimate (log intensity, higher = more binding, comparable within an allelic series)"
same,binding signal,[26],"8.99 upbm affinity estimate (log intensity, higher = more binding, comparable within an allelic series)"
same,binding signal,[27],"8.82 upbm affinity estimate (log intensity, higher = more binding, comparable within an allelic series)"
same,binding signal,[28],"8.95 upbm affinity estimate (log intensity, higher = more binding, comparable within an allelic series)"
same,binding signal,[29],"8.87 upbm affinity estimate (log intensity, higher = more binding, comparable within an allelic series)"
same,binding signal,[30],"9.03 upbm affinity estimate (log intensity, higher = more binding, comparable within an allelic series)"
same,binding signal,[31],"8.84 upbm affinity estimate (log intensity, higher = more binding, comparable within an allelic series)"
same,binding signal,[32],"8.91 upbm affinity estimate (log intensity, higher = more binding, comparable within an allelic series)"
same,binding signal,[33],"9.05 upbm affinity estimate (log intensity, higher = more binding, comparable within an allelic series)"
same,binding signal,[34],"8.92 upbm affinity estimate (log intensity, higher = more binding, comparable within an allelic series)"
same,binding signal,[35],"8.95 upbm affinity estimate (log intensity, higher = more binding, comparable within an allelic series)"
same,binding signal,[6],"7.26 upbm affinity estimate (log intensity, higher = more binding, comparable within an allelic series)"
same,binding signal,[36],"8.84 upbm affinity estimate (log intensity, higher = more binding, comparable within an allelic series)"
same,binding signal,[37],"8.95 upbm affinity estimate (log intensity, higher = more binding, comparable within an allelic series)"
same,binding signal,[38],"9.02 upbm affinity estimate (log intensity, higher = more binding, comparable within an allelic series)"
GGGCAGAC,binding signal,[1],"7.12 upbm affinity estimate (log intensity, higher = more binding, comparable within an allelic series)"
same,binding signal,[13],"7.99 upbm affinity estimate (log intensity, higher = more binding, comparable within an allelic series)"
same,binding signal,[15],"8.2 upbm affinity estimate (log intensity, higher = more binding, comparable within an allelic series)"
same,binding signal,[39],"9.48 upbm affinity estimate (log intensity, higher = more binding, comparable within an allelic series)"
same,binding signal,[16],"8.13 upbm affinity estimate (log intensity, higher = more binding, comparable within an allelic series)"
same,binding signal,[40],"9.45 upbm affinity estimate (log intensity, higher = more binding, comparable within an allelic series)"
same,binding signal,[41],"9.48 upbm affinity estimate (log intensity, higher = more binding, comparable within an allelic series)"
same,binding signal,[6],"7.25 upbm affinity estimate (log intensity, higher = more binding, comparable within an allelic series)"
same,binding signal,[42],"9.22 upbm affinity estimate (log intensity, higher = more binding, comparable within an allelic series)"
same,binding signal,[43],"9.21 upbm affinity estimate (log intensity, higher = more binding, comparable within an allelic series)"
same,binding signal,[44],"9.33 upbm affinity estimate (log intensity, higher = more binding, comparable within an allelic series)"
